# Screening data from PubChem BioAssay.
# The entries come from a sample that favours hits as a whole.
# Pf apPOL inh: Pf-apPOL DNA polymerase inhibition; Recombinant Pf-apPOL, molecular beacon fluorescence, 1.5 h; inhibition, % at 10 µM; actives 0.25% (n = 210,000); AID 1794808
# mHTT-CaM PPI inh: disrupts binding of mutant huntingtin to calmodulin | P42858 | AlphaScreen His-mHTT/GST-CaM binding, luminescence | inhibition, % at 15 µM | actives 3.6% (n = 190,000) | AID 1671202;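 also: 0% = both proteins with DMSO and 100% = one protein alone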
# Target sequence (P42858 whole entry, looked up, stated change not applied): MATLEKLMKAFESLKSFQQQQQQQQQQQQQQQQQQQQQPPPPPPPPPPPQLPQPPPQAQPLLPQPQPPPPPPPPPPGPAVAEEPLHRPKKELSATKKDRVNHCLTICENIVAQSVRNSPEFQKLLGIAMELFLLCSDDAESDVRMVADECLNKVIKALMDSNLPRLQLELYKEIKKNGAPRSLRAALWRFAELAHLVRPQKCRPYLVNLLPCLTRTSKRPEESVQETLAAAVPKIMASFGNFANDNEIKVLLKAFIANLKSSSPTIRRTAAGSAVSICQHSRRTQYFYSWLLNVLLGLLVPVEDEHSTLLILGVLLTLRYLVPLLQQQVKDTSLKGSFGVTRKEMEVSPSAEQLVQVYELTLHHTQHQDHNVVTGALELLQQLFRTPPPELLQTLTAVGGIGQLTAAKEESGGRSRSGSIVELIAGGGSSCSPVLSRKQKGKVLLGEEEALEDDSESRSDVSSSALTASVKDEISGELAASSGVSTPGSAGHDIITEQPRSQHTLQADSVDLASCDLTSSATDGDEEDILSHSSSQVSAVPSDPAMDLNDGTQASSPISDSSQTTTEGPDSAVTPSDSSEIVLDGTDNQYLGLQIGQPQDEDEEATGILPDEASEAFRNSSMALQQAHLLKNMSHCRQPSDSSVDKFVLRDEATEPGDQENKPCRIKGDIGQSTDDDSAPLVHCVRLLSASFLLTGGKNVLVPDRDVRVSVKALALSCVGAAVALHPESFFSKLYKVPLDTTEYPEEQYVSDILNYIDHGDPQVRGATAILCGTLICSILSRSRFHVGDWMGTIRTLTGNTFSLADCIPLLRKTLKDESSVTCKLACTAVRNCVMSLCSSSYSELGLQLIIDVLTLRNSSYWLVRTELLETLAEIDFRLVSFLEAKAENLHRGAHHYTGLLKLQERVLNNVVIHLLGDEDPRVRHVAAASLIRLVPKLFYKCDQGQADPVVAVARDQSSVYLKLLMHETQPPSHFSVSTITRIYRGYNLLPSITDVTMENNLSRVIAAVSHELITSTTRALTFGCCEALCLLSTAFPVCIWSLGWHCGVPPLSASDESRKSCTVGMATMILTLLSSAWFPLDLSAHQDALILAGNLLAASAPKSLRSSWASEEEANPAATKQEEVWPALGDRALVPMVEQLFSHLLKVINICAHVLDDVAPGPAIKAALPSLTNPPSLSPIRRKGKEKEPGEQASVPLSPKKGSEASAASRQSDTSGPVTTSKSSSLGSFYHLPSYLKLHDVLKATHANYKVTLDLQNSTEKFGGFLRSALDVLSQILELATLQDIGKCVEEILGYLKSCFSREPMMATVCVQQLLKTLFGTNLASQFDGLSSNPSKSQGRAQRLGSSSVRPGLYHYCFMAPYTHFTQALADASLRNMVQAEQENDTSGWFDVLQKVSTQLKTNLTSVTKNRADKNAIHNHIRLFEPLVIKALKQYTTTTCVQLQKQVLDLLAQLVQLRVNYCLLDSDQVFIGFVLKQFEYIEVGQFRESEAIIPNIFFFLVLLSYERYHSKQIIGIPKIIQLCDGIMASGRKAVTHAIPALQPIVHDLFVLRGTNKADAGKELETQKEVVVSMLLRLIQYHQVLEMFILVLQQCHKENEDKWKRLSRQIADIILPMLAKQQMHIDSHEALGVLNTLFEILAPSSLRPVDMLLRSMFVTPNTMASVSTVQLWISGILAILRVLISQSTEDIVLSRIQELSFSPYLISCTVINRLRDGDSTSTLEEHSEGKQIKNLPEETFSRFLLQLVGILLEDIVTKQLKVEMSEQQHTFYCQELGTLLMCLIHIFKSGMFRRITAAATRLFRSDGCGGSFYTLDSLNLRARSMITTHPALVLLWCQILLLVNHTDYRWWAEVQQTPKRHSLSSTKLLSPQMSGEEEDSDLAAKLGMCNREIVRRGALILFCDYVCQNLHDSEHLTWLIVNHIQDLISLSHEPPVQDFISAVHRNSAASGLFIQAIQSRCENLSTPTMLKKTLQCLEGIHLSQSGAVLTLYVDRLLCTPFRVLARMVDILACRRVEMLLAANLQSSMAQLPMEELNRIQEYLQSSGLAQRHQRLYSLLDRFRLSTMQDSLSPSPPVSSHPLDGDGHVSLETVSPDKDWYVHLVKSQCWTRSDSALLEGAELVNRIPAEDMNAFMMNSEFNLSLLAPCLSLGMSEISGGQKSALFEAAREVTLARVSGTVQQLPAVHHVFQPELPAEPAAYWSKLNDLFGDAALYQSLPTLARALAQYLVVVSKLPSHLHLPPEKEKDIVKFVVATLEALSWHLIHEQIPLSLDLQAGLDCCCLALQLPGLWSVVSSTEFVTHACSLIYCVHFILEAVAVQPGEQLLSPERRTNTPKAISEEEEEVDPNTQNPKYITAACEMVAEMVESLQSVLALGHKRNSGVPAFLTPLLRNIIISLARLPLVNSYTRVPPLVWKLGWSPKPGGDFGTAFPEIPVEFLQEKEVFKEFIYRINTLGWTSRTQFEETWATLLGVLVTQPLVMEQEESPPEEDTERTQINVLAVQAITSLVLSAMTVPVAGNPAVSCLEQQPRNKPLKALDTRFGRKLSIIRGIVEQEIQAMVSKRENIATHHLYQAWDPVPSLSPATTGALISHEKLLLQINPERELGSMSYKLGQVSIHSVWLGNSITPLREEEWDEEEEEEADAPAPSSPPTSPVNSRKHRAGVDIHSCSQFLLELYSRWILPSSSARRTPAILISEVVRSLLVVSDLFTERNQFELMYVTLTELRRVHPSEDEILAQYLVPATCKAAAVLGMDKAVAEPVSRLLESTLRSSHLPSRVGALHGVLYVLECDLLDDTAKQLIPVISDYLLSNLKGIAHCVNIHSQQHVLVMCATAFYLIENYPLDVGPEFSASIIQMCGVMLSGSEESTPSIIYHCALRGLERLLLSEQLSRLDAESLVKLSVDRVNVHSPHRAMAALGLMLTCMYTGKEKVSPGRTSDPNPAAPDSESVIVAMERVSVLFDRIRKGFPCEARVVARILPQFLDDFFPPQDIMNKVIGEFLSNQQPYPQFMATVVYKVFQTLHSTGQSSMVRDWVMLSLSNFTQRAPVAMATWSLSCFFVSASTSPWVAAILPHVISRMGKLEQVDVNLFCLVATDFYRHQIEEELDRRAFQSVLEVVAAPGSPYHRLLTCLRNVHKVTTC
# An asterisk follows results filed as active; x = no result given. Rule as the data show it: active = inhibition above about 50%; inactive = the rest.
SMILES,Pf apPOL inh,mHTT-CaM PPI inh
O=[N+]([O-])c1cc(Cl)c2cccnc2c1O,-1,100*
Cc1ccc2c(c1)/C(=C/c1ccc(Cl)cc1)C(=O)N2,-2,36
Clc1ccc2c(c1)c1cc(Cl)ccc1n2Cc1ccccc1,-10,x
CCCCCCCCCn1c[n+](CCCCCCCCC)c2cc(C)c(C)cc21,x,100*
N#C/C(=C\c1ccc(N2Cc3ccccc3C2)cc1)C(=O)N1CCN(c2ccccc2)CC1,5,49
COc1ccc(C(=O)N2CCC3(CC2)NC(=O)c2cc(C)ccc2N3C)c(OC)c1,-2,6
CSc1nnc2c(n1)OC(c1ccco1)N(C(C)=O)c1ccccc1-2 (stereo not drawn),1,-5
Cc1ccc(CN2C(=O)C(=O)c3cc(Cl)ccc32)cc1,-7,62*
Cc1c(C(=O)Nc2ccc(N3CCOCC3)c(Cl)c2)cnn1-c1ccc(F)cc1,-6,x
COc1cc(C(Nc2ccccn2)c2ccc3cccnc3c2O)cc(Br)c1OC (stereo not drawn),-3,98*
COc1cc(C(CCN2CCOCC2)c2c(OC)cc(OC)c3ccc(=O)oc23)cc(OC)c1OC (stereo not drawn),-14,29
OC(CN1CCCCC1)Cn1c2ccc(Br)cc2c2cc(Br)ccc21 (stereo not drawn),-4,x
O=C(NCc1cccc(Cl)c1)c1cc2n(n1)CCCN(Cc1ccccc1)C2=O,1,-7
COc1cccc2c1OC1(CCC(C)CC1)N1N=C(c3ccc(C)o3)CC21 (stereo not drawn),-15,85*
CCCC(=O)N(c1ccccc1)C1CC(C)Nc2ccccc21 (stereo not drawn),1,54*
Cc1cccc(NC2=C(N(C)C)C(=O)c3ccccc3C2=O)c1,-10,19
COc1ccccc1C(=O)N1CCN(c2ccc(NCC3CCCO3)nn2)CC1 (stereo not drawn),-12,3
CCOc1ccc(C(C)(N)C(=O)O)cc1 (stereo not drawn),-5,-8
COc1ccc(CCC(=O)Nc2ccc3ncnc(N4CCCCC4)c3c2)cc1,-5,19
CC(C)c1ccc(C(=O)O)c(=O)[nH]1,-4,-4
CN1CCN(S(=O)(=O)c2ccc(C#N)cc2)CC1c1ccccc1 (stereo not drawn),3,-4
CCOc1cc(/C=C2/SC(=O)NC2=O)cc([N+](=O)[O-])c1O,-2,28
N#CC1=C(N)OC2=C(C(=O)CC(c3ccccc3)C2)C1c1c[nH]c2ccccc12 (stereo not drawn),3,58*
Cc1ccc(C(=O)N2N=C(c3ccc(Cl)cc3)CC2(O)C(F)(F)F)cc1 (stereo not drawn),-4,35
Fc1ccc(CN2CCc3nc(Nc4ccc5c(c4)OCCO5)ncc3C2)c(F)c1,-3,58*
SMILES,Pf apPOL inh,mHTT-CaM PPI inh
COc1ccccc1NC(=O)COc1cccc2ccc(N3CCC(C(N)=O)CC3)nc12,-2,7
COc1ccc(-c2ccc(C=C3C(=O)OC(c4ccccc4)OC3=O)o2)c([N+](=O)[O-])c1 (stereo not drawn),-3,3
CC1CCN(Cc2nc(C(=O)NC3CCCCC3)co2)CC1,-2,-3
CC(O)Cn1c(Br)nc2c1c(=O)[nH]c(=O)n2C (stereo not drawn),-6,4
COc1cc(C2NC(=O)NC(C)=C2C(=O)Nc2cc(C)ccc2C)ccc1O (stereo not drawn),2,-1
O=[N+]([O-])c1ccc(N2CCCC2)cc1Sc1cccc2cccnc12,-2,101*
CCOC(=O)C1CCCN(CCOc2ccc3c(c2)OC(=Cc2ccc(OC)cc2)C3=O)C1 (stereo not drawn),-1,15
N#CC(=C(O)CCCN1C(=O)c2ccccc2C1=O)c1nc2ccccc2[nH]1,-15,-1
Cc1c(Cl)cccc1NC(=O)Cn1ccc2c(=O)[nH]ccc21,14,15
COCCNS(=O)(=O)c1cc(Br)cc2c1N(C(C)=O)CC2,-1,5
COc1ccc(NC(=O)C2CCN(C(=O)c3ccc(F)cc3)CC2)c(OC)c1,3,3
CN(C)C1CCCC1C(C)(C)OC(=O)c1ccc([N+](=O)[O-])cc1[N+](=O)[O-] (stereo not drawn),4,x
COc1ccc(C(=O)N2CCCC2c2cccc(C)c2)cc1OC (stereo not drawn),-1,-3
CN1C(=C(O)c2ccccc2)C(=O)c2ccccc2S1(=O)=O,-4,-3
O=c1cc(-c2ccccc2)oc2c(CN3CCCCC3)c(O)c(CN3CCCCC3)c(O)c12,3,39
O=C(NCc1cnccn1)c1ccnc(N2CCNC(c3ccccc3)C2)c1 (stereo not drawn),1,70*
CC1CN(C(=O)Cc2cccs2)CC1c1nc(-c2ccncc2)no1 (stereo not drawn),0,-1
Cc1ccc2[nH]cc(CCN3CC(C(=O)Nc4cccc(Cl)c4C)CC3=O)c2c1 (stereo not drawn),-2,56*
COc1cc(C)c(CNc2cc(C)ccc2OC)cc1C,-7,89*
CCN(CCN(C)C)S(=O)(=O)c1cc(Br)cc2c1N(C(=O)C1CC1)CC2,-1,1
Cc1ccc(-n2ncc3c(=O)[nH]c(SCC(=O)N4CCOCC4)nc32)cc1C,4,5
COC(=O)CNC(=O)c1cn(-c2ccccc2)nc1-c1ccc(OC)c([N+](=O)[O-])c1,-1,40
Brc1ccc(Nc2nc(NCc3ccco3)c3ccccc3n2)cc1,1,100*
CCOC(=O)c1c(C)c(C#N)c(N)n1-c1ccc(C)cc1,3,x
CCC(C)Sc1nc2c(c(=O)n1-c1ccc(F)cc1)SCC2 (stereo not drawn),0,23
SMILES,Pf apPOL inh,mHTT-CaM PPI inh
CCn1ccc2c(cc(C(=O)Nc3ccc(OC)c(Cl)c3)n2C)c1=O,0,-4
CCN1c2cc(Cl)ccc2C(=O)NC12CCN(C(=O)NC1CCCCC1)CC2,-1,22
O=[N+]([O-])c1ccc(N2N=NC3C4CC(C5CC=CC54)C32)cc1 (stereo not drawn),1,7
COc1cc(Cl)c(S(=O)(=O)n2nnc3ccccc32)cc1Cl,-12,-4
Cc1ccc2nc3c(C(=O)N4CCN(Cc5ccccc5)CC4)cccn3c(=O)c2c1,-3,84*
O=C(NCCCn1cccc1)c1cc(-c2ccc3c(c2)OCO3)n[nH]1,-18,10
O=C(NCc1ccc2c(c1)OCO2)C1COc2ccccc2O1 (stereo not drawn),2,-7
O=C(Nc1ccc(F)cc1F)N1CCN2C(=O)c3ccccc3C12c1ccc(Cl)cc1 (stereo not drawn),1,24
CC1=N/C(=C\c2ccc([N+](=O)[O-])cc2)C(=O)N1c1cc(Cl)ccc1Cl,-1,52*
O=C(Nc1cccc(F)c1)N1CCC2(CC1)Nc1cc(F)ccc1-n1cccc12,-1,87*
CC(C)(C)C(=O)Nc1nc(CC(=O)NCc2c(F)cccc2F)cs1,-10,-17
O=C(c1ccccc1)N1CCN(c2[nH]ncc2-c2ccccc2)CC1,-4,77*
Cc1cccc(NC(=O)CC2SC(=Nc3ccc(F)cc3)N(C)C2=O)c1 (stereo not drawn),-7,-3
Cc1ccc2c(c1)C1CS(=O)(=O)N(C3CCCC3)CN1C2 (stereo not drawn),-10,9
COc1ccc(N/C(C)=C/C(=O)c2ccccc2)c(OC)c1,-1,51*
O=C(c1cc(F)ccc1F)N1CCC(n2nc(-c3ccsc3)ccc2=O)CC1,0,98*
Nc1cc(C(=O)NCCSCc2ccccc2)ccc1N1CC2CC(C1)c1cccc(=O)n1C2 (stereo not drawn),1,19
